Test results from the supplement of paper PMC7530171.
± gives the standard deviation.

System: THP-1
Assay: THP-1 cell loss relative to DMSO control; higher = more host cell loss (toxicity); extreme values may be limits of the assay
Conditions: 10 µM; 4 days; infection: M. tuberculosis H37Rv
Protocol: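 OICR kinase inhibitor library screened in duplicate at 10 uM against M. tuberculosis-infected THP-1 macrophages, 4 days at 37 C. THP-1 cell loss (cytotoxicity or loss of adherence) was quantified from Hoechst-stained nuclei counts by high-content imaging and normalised to the 1% DMSO control; 100 = complete loss of host cells.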

`COc1ccc2c(c[n+](C)c3c4cc5c(cc4ccc23)OCO5)c1OC` [Chelerythrine chloride] was tested. Which THP-1 cell loss did it give?
The THP-1 cell loss was 100%.

How did the THP-1 cell loss turn out when `CN[C@@H]1C[C@H]2O[C@@](C)([C@@H]1OC)n1c3ccccc3c3c4c(c5c6ccccc6n2c5c31)C(=O)NC4` [Staurosporine] was run?
The THP-1 cell loss was 100%.

How did the THP-1 cell loss turn out when `Cc1ccccc1-n1c(Cn2cnc3c(N)ncnc32)nc2cccc(C)c2c1=O` was run?
Its THP-1 cell loss is 5.83 ± 8.2%.

How did the THP-1 cell loss turn out when `C[C@]12O[C@H](C[C@]1(O)CO)n1c3ccccc3c3c4c(c5c6ccccc6n2c5c31)CNC4=O` [Lestaurtinib] was run?
Its THP-1 cell loss is 100%.

Which THP-1 cell loss does the source give for `CCn1cnc2c(Nc3cccc(Cl)c3)nc(N[C@@H]3CCCC[C@@H]3N)nc21` here?
The THP-1 cell loss was 100%.

Which THP-1 cell loss does the source give for `O=C1NC(=O)c2c1c1c3ccccc3[nH]c1c1[nH]c3ccccc3c21` [Arcyriaflavin A] here?
The THP-1 cell loss was 75.7 ± 34%.

How did the THP-1 cell loss turn out when `C/C(O)=C(\C#N)C(=O)Nc1cc(Br)ccc1Br` was run?
The THP-1 cell loss was 4 ± 5.7%.

Which THP-1 cell loss does the source give for `NC(=S)N/N=C/c1coc2ccccc2c1=O.[Cl][Cu][Cl]` here?
The THP-1 cell loss was 16.3 ± 5.1%.

For `COC(=O)[C@@]1(O)C[C@H]2O[C@]1(C)n1c3ccccc3c3c4c(c5c6ccccc6n2c5c31)C(=O)NC4`, which THP-1 cell loss is on record?
The THP-1 cell loss was 100%.

How did the THP-1 cell loss turn out when `Cc1n[nH]c2ccc(-c3cncc(OC[C@@H](N)Cc4c[nH]c5ccccc45)c3)cc12` was run?
The THP-1 cell loss was 100%.

For `COc1ccc2c(c1)/C(=C/c1cnc[nH]1)C(=O)N2`, which THP-1 cell loss is on record?
The THP-1 cell loss was 53.2 ± 9.3%.

Which THP-1 cell loss does the source give for `COC[C@H]1OC(=O)c2coc3c2[C@@]1(C)C1=C(C3=O)[C@@H]2CCC(=O)[C@@]2(C)C[C@H]1OC(C)=O` [Wortmannin] here?
The THP-1 cell loss was 45.8 ± 7.5%.

How did the THP-1 cell loss turn out when `O=C1NC(=O)c2c1c1c3ccccc3n3c1c1c2c2ccccc2n1[C@H]1CC[C@@H]3O1` was run?
Its THP-1 cell loss is 100%.

How did the THP-1 cell loss turn out when `CC(=O)c1c(O)c(C)c(O)c(Cc2c(O)c3c(c(C(=O)/C=C/c4ccccc4)c2O)OC(C)(C)C=C3)c1O` [Rottlerin] was run?
Its THP-1 cell loss is 71.2 ± 41%.

Which THP-1 cell loss does the source give for `N#C/C(=C\c1ccc(O)c(O)c1)C(N)=S` here?
Its THP-1 cell loss is 11.5 ± 1.3%.

How did the THP-1 cell loss turn out when `O=c1[nH]c2ccc(Cl)cc2c(N[C@@H]2CN3CCC2CC3)c1-c1nc2ccccc2[nH]1` was run?
Its THP-1 cell loss is 100%.

`Cn1cc(C2=C(c3cn(C4CCN(Cc5ccccn5)CC4)c4ccccc34)C(=O)NC2=O)c2ccccc21` [Enzastaurin] was tested. Which THP-1 cell loss did it give?
Its THP-1 cell loss is 52.5 ± 67%.

Which THP-1 cell loss does the source give for `O=C1Nc2ccc3ncsc3c2/C1=C/c1cnc[nH]1` [Imidazolo-oxindole PKR inhibitor C16] here?
Its THP-1 cell loss is 100%.
